Assay results from PubChem BioAssay (Tox21).
Inconclusive results are not listed. Activity calls are given as the source filed them. Calls come from the whole dose curve; as a rule, active = well fitted activation curve with a large enough effect in the repeat runs; inconclusive = weak or mixed curves; inactive = flat fitted curve, though single readings scatter.

experiment: A CellTox Green Cytotoxicity Assay to monitor cytotoxicity in HEK293 cells - 16 hour (AID 1224888); settings: CellTox Green fluorescence, active compounds read high; series mostly up to 76.8 µM; note: nearly all actives have a fitted effect of over 35% in size
Text: National Center for Advancing Translational Sciences [NCATS]
NIH Chemical Genomics Center [NCGC]
U.S. Environmental Protection Agency [EPA]
National Institutes of Environmental Health Sciences [NIEHS]
National Toxicology Program [NTP]
Cell-based models are critical for drug discovery. Determining the natural cytotoxic effects resulting from test compounds is an essential research activity. A CellTox Green Cytotoxicity Assay to monitor cytotoxicity in real time of continues cell culture during 40 hours of the compound treatment was used to screen Tox21 10K library compounds in Hek293 cells. CellTox Green Cytotoxicity Assay is a nonlytic, homogeneous, biofluorescent method to measure cytotoxicity in cell culture after experimental manipulation. The assay system uses a proprietary asymmetric cyanine dye that is excluded from viable cells but preferentially stains the dead cell's DNA. […] Viable cells produce no appreciable increases in fluorescence. Therefore, the fluorescence signal produced by the binding interaction with dead cell DNA is proportional to cytotoxicity.
The mixture of Hek293 cell suspension and reagents were dispensed at 600cells/6 ul/well in 1536-well tissue culture treated black solid bottom plates using a Multidrop dispenser. After the assay plates were incubated at a 37 C/5% CO2 incubator for 5 hours, 23 nL of compounds dissolved in DMSO, positive and negative controls was transferred to the assay plate by a pintool work station. The plates were incubated at 37 C for 40 hours. The fluorescence intensity were measured at 0h, 8h, 16h, 24h, 32h and 40h time points using ViewLux plate reader during compound treatment.
% is set by controls: 0 for no effect and ±100 for the full control effect.

| Structure (SMILES) | outcome | activity change |
| --- | --- | --- |
| O=C(c1ccccc1O)c1ccccc1O | inactive | – |
| CC(C)C1CCC(O)CC1 (stereo not given) | inactive | – |
| CO[Si](C)(OC)c1ccccc1 | inactive | – |
| Cc1coc2ccccc2c1=O | inactive | – |
| CCCCCCCCCCCCCCCCCCO | inactive | – |
| C=COCC1CCC(COC=C)CC1 (stereo not given) | inactive | – |
| CC(C)CCCO | inactive | – |
| O=C1c2ccccc2C(=O)c2cc(O)ccc21 | inactive | – |
| O=CN(CCO)CCO | inactive | – |
| NS(=O)(=O)Cc1noc2ccccc12 | inactive | – |
| CC1=CC(=O)[C@H]2C[C@@H]1C2(C)C | inactive | – |
| COc1cc(-c2ccc(=O)[nH]n2)ccc1OC(F)F | inactive | – |
| CCOC(=O)c1ccccc1 | inactive | – |
| O=C1CCCCCCCCCCCCCCO1 | inactive | – |
| Cc1ccnc(NS(=O)(=O)c2ccc(N)cc2)n1 | inactive | – |
| CC(=O)NC(=O)c1ccccc1O | inactive | – |
| CCCCN(CCC(=O)OCC)C(C)=O | inactive | – |
| c1ccc2sc(SN3CCOCC3)nc2c1 | inactive | – |
| COc1ccc2cc1Oc1cc3c(cc1OC)CC[N+](C)(C)[C@H]3Cc1ccc(cc1)Oc1c(OC)c(OC)cc3c1[C@@H](C2)[N+](C)(C)CC3 | inactive | – |
| O=C(CO)[C@@H](O)[C@H](O)[C@@H](O)CO | inactive | – |

| Structure (SMILES) | outcome | activity change |
| --- | --- | --- |
| CC1=C(C/C=C(\C)CCC[C@H](C)CCC[C@H](C)CCCC(C)C)C(=O)c2ccccc2C1=O | inactive | – |
| Cc1nc(C2CCCCC2)c(-c2ccc(S(N)(=O)=O)c(F)c2)o1 | inactive | – |
| CCN[C@@H]1C[C@H](N)[C@@H](OC2OC(CN)=CCC2N)[C@H](O)[C@H]1O[C@H]1OC[C@](C)(O)[C@H](NC)[C@H]1O (stereo not given in full) | – | 1.26% [at 0.29 µM] (inactive) |
| C=CC(C)(CCC=C(C)C)OC(=O)CC (stereo not given) | inactive | – |
| CCC1C(=O)OCC1Cc1cncn1C (stereo not given) | inactive | – |
| CC(=O)c1ccc2ccccc2c1 | inactive | – |
| COc1cc(C(=O)OC(COCCC(C)C)CN2CCOCC2)cc(OC)c1OC (stereo not given) | inactive | – |
| C[C@H]1C[C@H]2[C@@H]3CCC4=CC(=O)C=C[C@]4(C)[C@H]3C(=O)C[C@]2(C)[C@@]1(O)C(=O)CO | inactive | – |
| CC1=NN(c2cccc(S(=O)(=O)O)c2)C(=O)C1 | inactive | – |
| CCCc1ncc(C[n+]2ccccc2C)c(N)n1 | inactive | – |
| C=CCCCCCCCCC(=O)OCC | inactive | – |
| CCCCCCCCCCOc1cc2c(=O)c(C(=O)OCC)c[nH]c2cc1OCC | – | 0.406% [at 6.97 µM] (inactive) |
| CCCc1nn(C)c2c(=O)[nH]c(-c3cc(S(=O)(=O)N4CCN(C)CC4)ccc3OCC)nc12 | inactive | – |
| Nc1ccncc1N | inactive | – |
| C=C(C)C(=O)OCC1CCCO1 (stereo not given) | inactive | – |
| C=COC(=O)C(C)(CC)CCC(C)C (stereo not given) | inactive | – |
| COc1ccnc(CS(=O)c2nc3cc(OC(F)F)ccc3[nH]2)c1OC (stereo not given) | inactive | – |
| O=C(O)c1cc(C(=O)O)cc(C(=O)O)c1 | inactive | – |
| O=[N+]([O-])c1cncn1CCN1CCOCC1 | inactive | – |
| CC1(C)[C@@H]2CC[C@@]1(C)[C@H](O)C2 | inactive | – |
